The target of assay [1] is Mitogen-activated protein kinase 11 (Homo sapiens) (UniProt Q15759). As to conditions: at 1 µM.
Assay [2] has the same target. The following applies: at 10 µM.
In assay [3] the target is T1, Mitogen-activated protein kinase 13 (Homo sapiens) (UniProt O15264).
T1 sequence (whole entry): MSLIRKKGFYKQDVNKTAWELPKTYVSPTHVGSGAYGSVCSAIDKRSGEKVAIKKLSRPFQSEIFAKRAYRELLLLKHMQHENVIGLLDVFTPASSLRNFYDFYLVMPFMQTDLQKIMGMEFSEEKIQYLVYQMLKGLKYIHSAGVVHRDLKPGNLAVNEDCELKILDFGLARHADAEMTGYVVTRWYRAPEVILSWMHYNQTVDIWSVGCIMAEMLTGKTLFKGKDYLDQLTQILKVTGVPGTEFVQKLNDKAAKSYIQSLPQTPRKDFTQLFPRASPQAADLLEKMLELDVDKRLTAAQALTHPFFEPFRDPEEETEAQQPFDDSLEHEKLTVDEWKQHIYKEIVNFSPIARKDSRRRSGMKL
The following applies: at 1 µM.

In assay [4] the target is T1, Mitogen-activated protein kinase 13 (Homo sapiens). As to conditions: at 10 µM.
The target in assay [5] is T2, Serine/threonine-protein kinase Sgk1 (Homo sapiens) (UniProt O00141).
T2 sequence (whole entry): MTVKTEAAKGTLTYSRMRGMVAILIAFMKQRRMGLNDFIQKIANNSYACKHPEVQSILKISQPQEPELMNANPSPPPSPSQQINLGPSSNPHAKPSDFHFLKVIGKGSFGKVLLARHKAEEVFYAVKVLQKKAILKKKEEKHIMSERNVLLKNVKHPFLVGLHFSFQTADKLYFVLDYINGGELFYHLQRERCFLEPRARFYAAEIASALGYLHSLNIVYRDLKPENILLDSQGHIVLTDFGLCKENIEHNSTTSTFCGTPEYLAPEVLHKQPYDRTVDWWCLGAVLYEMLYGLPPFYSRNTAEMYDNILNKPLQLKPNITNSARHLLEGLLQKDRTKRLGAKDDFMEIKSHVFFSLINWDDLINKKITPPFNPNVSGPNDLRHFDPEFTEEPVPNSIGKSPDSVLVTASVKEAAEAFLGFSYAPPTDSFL
As to conditions: at 1 µM.

In assay [6] the target is T2, Serine/threonine-protein kinase Sgk1 (Homo sapiens). As to conditions: at 10 µM.
The target of assay [7] is T3, Serine/threonine-protein kinase Sgk2 (Homo sapiens) (UniProt Q9HBY8).
T3 sequence (whole entry): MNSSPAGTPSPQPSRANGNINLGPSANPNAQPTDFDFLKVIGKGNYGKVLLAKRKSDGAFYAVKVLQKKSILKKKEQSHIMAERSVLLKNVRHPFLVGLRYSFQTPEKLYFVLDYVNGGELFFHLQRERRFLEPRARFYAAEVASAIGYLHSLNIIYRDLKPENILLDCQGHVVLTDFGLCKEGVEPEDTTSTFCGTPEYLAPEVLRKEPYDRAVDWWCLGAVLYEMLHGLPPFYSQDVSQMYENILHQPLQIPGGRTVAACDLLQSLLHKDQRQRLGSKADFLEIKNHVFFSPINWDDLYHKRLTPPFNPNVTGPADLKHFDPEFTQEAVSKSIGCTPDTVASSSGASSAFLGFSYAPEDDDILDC
As to conditions: at 1 µM.

Assay [8] concerns the target T3, Serine/threonine-protein kinase Sgk2 (Homo sapiens). As to conditions: at 10 µM.
Assay [9] addresses T4, Serine/threonine-protein kinase Sgk3 (Homo sapiens) (UniProt Q96BR1).
T4 sequence (whole entry): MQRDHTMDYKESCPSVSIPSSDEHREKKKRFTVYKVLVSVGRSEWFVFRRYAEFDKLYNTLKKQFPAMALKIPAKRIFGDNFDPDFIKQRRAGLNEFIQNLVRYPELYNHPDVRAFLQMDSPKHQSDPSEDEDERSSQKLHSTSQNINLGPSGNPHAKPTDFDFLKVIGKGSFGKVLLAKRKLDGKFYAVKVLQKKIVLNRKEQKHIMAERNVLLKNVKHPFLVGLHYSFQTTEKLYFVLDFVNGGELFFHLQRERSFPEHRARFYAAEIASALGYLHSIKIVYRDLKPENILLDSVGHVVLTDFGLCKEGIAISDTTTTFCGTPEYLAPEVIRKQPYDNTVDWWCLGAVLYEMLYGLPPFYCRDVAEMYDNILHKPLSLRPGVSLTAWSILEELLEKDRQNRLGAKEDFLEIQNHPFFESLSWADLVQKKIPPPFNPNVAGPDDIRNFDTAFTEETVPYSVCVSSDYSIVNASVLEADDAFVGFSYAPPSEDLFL
The following applies: at 10 µM.

Assay [10] concerns the target Serine/threonine-protein kinase SIK1 (Homo sapiens) (UniProt P57059). As to conditions: at 1 µM.
The target is the same in assay [11]. As to conditions: at 10 µM.
For assay [12], the target named is SRSF protein kinase 1 (Homo sapiens) (UniProt Q96SB4). As to conditions: at 1 µM.
Chain of SRSF protein kinase 1 (Homo sapiens) (Q96SB4 whole entry): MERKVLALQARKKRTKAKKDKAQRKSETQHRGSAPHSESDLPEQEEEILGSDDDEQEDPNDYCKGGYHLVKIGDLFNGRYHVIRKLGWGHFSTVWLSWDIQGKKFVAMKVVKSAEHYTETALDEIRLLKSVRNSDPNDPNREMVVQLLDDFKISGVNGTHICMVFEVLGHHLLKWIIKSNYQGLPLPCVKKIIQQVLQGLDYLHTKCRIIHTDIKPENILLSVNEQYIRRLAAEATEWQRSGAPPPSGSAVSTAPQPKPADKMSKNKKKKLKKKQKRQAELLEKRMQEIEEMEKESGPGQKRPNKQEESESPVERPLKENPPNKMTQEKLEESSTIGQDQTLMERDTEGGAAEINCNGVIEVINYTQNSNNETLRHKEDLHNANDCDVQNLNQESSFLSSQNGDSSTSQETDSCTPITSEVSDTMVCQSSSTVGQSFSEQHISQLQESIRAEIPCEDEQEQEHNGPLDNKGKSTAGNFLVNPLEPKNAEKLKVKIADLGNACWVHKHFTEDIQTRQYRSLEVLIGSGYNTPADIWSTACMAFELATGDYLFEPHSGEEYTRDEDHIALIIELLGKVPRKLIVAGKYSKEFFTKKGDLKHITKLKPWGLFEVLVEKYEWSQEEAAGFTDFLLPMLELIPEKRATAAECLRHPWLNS
The target is the same in assay [13]. The following applies: at 10 µM.
Assay [14] deals with SRSF protein kinase 2 (Homo sapiens) (UniProt P78362). As to conditions: at 1 µM.
Chain of SRSF protein kinase 2 (Homo sapiens) (P78362 whole entry, looked up): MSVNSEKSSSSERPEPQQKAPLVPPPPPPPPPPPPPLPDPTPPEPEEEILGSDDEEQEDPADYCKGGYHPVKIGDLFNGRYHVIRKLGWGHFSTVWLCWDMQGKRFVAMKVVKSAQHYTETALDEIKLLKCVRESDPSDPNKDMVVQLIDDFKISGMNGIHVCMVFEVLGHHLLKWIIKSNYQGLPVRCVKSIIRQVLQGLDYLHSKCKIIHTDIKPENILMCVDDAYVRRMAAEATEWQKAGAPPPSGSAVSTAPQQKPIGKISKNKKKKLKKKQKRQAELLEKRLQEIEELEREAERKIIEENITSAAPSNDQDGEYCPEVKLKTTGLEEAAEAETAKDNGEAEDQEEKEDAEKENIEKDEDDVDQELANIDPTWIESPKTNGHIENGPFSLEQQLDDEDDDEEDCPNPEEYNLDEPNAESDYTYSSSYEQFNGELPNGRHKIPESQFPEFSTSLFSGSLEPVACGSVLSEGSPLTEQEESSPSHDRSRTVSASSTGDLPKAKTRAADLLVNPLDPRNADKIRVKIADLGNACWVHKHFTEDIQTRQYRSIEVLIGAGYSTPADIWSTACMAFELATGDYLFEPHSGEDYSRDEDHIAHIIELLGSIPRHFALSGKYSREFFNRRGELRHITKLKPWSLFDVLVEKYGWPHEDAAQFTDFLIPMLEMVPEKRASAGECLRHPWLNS
Assay [15] has the same target. As to conditions: at 10 µM.
Assay [16] deals with Serine/threonine-protein kinase 33 (Homo sapiens) (UniProt Q9BYT3). As to conditions: at 1 µM.
Chain of Serine/threonine-protein kinase 33 (Homo sapiens) (Q9BYT3 whole entry, looked up): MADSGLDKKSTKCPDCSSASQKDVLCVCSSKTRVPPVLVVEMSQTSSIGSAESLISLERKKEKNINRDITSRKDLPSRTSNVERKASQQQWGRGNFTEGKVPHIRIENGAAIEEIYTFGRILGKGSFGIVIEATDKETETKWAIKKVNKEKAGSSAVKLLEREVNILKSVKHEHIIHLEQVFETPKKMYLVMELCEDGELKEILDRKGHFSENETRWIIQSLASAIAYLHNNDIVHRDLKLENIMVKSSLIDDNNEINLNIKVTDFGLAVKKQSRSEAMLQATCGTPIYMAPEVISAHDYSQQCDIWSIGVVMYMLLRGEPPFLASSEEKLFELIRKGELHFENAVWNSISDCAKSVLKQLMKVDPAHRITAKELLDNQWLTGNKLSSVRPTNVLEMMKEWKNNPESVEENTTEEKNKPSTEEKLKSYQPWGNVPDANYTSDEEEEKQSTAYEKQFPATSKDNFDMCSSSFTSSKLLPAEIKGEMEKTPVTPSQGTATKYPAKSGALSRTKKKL
Assay [17] has the same target. The following applies: at 10 µM.
Assay [18] has as its target Serine/threonine-protein kinase PLK2 (Homo sapiens) (UniProt Q9NYY3). The following applies: at 1 µM.
For assay [19] the target is unchanged. As to conditions: at 10 µM.
Assay [20] concerns the target Tyrosine-protein kinase SYK (Homo sapiens) (UniProt P43405). As to conditions: at 1 µM.

For six compounds, residual activity results are on record in ChEMBL document CHEMBL2218924, “A broad activity screen in support of a chemogenomic map for kinase signalling research and drug discovery” (Biochem J, 2013).

Molecules are shown by their SMILES.

Chain of Serine/threonine-protein kinase SIK1 (Homo sapiens) (P57059 whole entry): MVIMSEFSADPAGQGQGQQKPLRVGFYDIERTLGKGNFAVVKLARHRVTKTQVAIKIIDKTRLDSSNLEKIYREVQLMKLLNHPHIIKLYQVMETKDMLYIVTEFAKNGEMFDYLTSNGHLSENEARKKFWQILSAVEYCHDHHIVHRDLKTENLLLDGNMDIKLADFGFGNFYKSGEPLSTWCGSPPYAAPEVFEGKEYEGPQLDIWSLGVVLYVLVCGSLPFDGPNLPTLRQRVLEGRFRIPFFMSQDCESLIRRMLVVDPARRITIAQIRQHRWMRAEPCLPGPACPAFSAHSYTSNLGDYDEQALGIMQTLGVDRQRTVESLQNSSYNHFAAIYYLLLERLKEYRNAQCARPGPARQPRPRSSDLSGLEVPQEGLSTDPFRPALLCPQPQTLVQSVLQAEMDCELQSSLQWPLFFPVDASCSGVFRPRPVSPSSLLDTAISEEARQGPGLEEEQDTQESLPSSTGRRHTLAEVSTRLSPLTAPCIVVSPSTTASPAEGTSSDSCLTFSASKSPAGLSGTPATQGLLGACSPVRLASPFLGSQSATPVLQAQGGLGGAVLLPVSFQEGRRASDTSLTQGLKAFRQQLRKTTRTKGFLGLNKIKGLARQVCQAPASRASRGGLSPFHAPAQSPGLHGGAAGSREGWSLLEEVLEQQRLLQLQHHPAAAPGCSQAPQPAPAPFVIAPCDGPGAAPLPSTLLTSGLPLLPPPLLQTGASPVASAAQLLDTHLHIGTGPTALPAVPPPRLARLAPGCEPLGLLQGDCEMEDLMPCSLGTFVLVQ
Chain of Serine/threonine-protein kinase PLK2 (Homo sapiens) (Q9NYY3 whole entry, looked up): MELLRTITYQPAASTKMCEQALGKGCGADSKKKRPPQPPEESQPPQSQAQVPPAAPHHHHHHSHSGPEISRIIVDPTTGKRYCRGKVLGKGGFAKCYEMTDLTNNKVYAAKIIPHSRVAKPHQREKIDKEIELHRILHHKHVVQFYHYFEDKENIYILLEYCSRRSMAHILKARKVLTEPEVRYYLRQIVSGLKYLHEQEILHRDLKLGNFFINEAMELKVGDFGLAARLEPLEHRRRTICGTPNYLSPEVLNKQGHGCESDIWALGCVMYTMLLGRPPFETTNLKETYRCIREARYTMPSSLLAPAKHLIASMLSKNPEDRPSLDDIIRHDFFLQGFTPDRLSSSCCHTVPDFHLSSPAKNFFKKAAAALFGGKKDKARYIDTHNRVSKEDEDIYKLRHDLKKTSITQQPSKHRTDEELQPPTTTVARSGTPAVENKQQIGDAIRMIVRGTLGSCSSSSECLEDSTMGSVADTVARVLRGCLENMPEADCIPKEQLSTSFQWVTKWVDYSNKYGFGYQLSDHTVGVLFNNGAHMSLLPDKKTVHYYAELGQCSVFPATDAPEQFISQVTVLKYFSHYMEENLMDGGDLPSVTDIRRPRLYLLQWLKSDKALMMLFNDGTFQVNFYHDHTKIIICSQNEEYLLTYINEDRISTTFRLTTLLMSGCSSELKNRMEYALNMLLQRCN
Chain of Mitogen-activated protein kinase 11 (Homo sapiens) (Q15759 whole entry): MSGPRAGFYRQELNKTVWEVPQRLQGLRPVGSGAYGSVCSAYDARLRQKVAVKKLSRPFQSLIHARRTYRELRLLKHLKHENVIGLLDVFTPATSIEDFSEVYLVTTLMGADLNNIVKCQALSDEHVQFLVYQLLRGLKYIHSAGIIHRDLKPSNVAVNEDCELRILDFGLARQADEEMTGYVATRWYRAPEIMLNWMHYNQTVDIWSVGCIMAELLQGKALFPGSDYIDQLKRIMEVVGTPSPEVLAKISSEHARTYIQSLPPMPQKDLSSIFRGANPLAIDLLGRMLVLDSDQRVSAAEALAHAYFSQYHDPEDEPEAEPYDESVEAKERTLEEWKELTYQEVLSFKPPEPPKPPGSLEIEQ

As for `CC(C)n1cnc2c(NCc3ccccc3)nc(NCCCO)nc21`, the residual activity in assay [1] is 100%; in [2], 109%; in assay [3] it was 76%; in assay [4], 90%; in [5] it was 97%; in assay [6], 105%. Moreover, the residual activity in assay [7] came to 79%; in [8], 67%; in assay [9] it was 76%; in [10], 116%; in assay [11], 100%; in assay [12] it was 78%. For the same compound, the residual activity was 37% in assay [13]; 93% in assay [14]; 37% in assay [15]; 93% in assay [16]; 71% in assay [17]; 94% in [18]. For the same compound, the residual activity in assay [19] is 88%; in assay [20], 103%.
For `N#Cc1cnc2cnc(NCc3cccnc3)cc2c1Nc1ccc(F)c(Cl)c1`, the residual activity in assay [1] turned out to be 119%; in [3], 96%; in [4], 95%; in assay [7], 79%; in assay [8] it was 63%; in assay [10], 101%. Moreover, the residual activity in assay [11] was found to be 97%; in assay [12], 100%; in [13], 78%; in assay [14], 102%; in [15], 76%; in assay [16] it was 99%. Also, the residual activity came to 77% in [17], 101% in [18], 101% in assay [19] and 2% in [20].
On to `Cn1nc2c3c(cccc31)C(=O)c1ccccc1-2`, for which the residual activity in assay [1] stood at 101%; in assay [2] it was 92%; in [3], 94%; in assay [4] it was 88%; in assay [5], 77%; in assay [6] it was 72%. The residual activity in assay [7] stood at 100%; in [8], 69%; in assay [9], 74%; in assay [10] it was 132%; in assay [11], 64%; in assay [12], 101%. In addition, the residual activity in [13] is 89%; in assay [14], 100%; in assay [15], 71%; in [16], 87%; in assay [17], 74%; in assay [18] it was 100%. The residual activity in assay [19] amounted to 89%; in assay [20], 96%.
With `CCOc1cc2ncnc(Nc3cccc(Br)c3)c2cc1OCC`, the residual activity in assay [1] is 94%; in [2], 50%; in assay [3], 91%; in assay [4], 90%; in assay [5], 107%; in [6] it was 89%. Moreover, the residual activity amounted to 68% in [7]; 60% in assay [8]; 73% in assay [9]; 83% in assay [10]; 102% in assay [11]; 83% in [12]. Besides, the residual activity in [13] came out at 91%; in assay [14] it was 102%; in assay [15] it was 91%; in assay [17] it was 92%; in assay [18], 99%; in [19], 88%. Also, the residual activity in [20] was determined as 111%.
`CC(=O)c1ccc(N2CCOCC2)cc1O`: the residual activity in [1] amounted to 106%; in [2] it was 104%; in assay [5] it was 109%; in assay [6], 62%; in assay [7], 105%; in assay [8], 66%. The residual activity in assay [10] came to 90%; in assay [11], 5%; in assay [12] it was 98%; in assay [14] it was 98%; in assay [15], 95%; in assay [16], 92%. The residual activity was found to be 105% in assay [17], 103% in assay [18], 98% in assay [19] and 129% in assay [20].
In the case of `Cc1ccc(S(=O)(=O)/C=C/C#N)cc1`, the residual activity in assay [2] came out at 104%; in assay [3], 104%; in assay [4], 103%; in [5], 76%; in [6], 104%; in assay [7], 97%. Also, the residual activity in [8] amounted to 101%; in assay [9] it was 81%; in assay [10], 81%; in assay [11], 97%; in assay [12], 101%; in assay [13] it was 93%. In addition, the residual activity in assay [14] was 95%; in [15], 95%; in assay [16] it was 103%; in assay [17] it was 96%; in assay [18], 98%; in [19], 85%. For the same compound, in assay [20], the residual activity amounted to 104%.
